# Results: PubChem BioAssay (Tox21)
# Where “and” joins values, the source holds several entries; their conditions need not be identical. Equal entries are not always repeated. A number with no mark means an inactive call. Inconclusive results are not listed. A call without a number means that no potency is given here. Calls of active or inactive are those of the source. Unless noted, the call rests on the fitted dose curve; in most records, active means well fitted curve in the direction sought with a large enough effect in the repeat runs; inconclusive means weak or mixed curves; inactive means no such curve, though single readings can be large; an effect the other way counts as inactive or inconclusive.
# Assays:
# [1] = molecular target: Luciferin 4-monooxygenase (Photinus pyralis) (UniProt P08659); test: qHTS assay to identify small molecule inhibitors of firefly luciferase (AID 1224835); further: nearly all actives have a fitted effect of over 25% in size; further: potency means the concentration at half of the fitted maximal effect
# Luciferin 4-monooxygenase (Photinus pyralis), sequence (P08659 whole entry, looked up): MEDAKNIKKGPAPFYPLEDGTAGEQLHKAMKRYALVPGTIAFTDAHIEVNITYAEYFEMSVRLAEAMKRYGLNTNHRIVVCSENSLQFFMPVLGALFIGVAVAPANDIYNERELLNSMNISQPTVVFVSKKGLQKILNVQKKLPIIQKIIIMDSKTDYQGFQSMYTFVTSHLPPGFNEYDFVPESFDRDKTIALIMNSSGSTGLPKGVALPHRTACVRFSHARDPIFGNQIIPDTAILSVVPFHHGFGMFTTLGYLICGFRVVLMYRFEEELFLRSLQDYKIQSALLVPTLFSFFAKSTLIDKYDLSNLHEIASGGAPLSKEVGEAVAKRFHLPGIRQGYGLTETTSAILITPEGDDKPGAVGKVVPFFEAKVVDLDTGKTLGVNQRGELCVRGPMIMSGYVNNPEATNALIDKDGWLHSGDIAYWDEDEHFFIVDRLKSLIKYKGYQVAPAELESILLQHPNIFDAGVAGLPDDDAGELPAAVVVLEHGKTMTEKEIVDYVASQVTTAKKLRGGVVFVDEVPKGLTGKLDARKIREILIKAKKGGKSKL
# Procedure, shortened: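 Quantitative HTS format; KM concentrations of both substrates. Purified P. pyralis FLuc activity quantified from luminescence images.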
# [2] = qHTS assay to identify small molecule agonists of the constitutive androstane receptor (CAR) signaling pathway - cell viability counter screen (AID 1224836); further: nearly all actives have a fitted effect of over 45% in size; further: potency means the concentration at half of the fitted maximal effect
# Procedure, shortened: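 HepG2-CYP2B6-hCAR, 2500 cells/well, 4 h pre-incubation; cpd 15 conc + PK11195 0.75 uM final; 23 h, 37 C/5% CO2; CellTiter-Fluor, fluorescence.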
# [3] = molecular target: Nuclear receptor subfamily 1 group I member 3 (Homo sapiens) (UniProt Q14994); test: qHTS assay to identify small molecule antagonists of the constitutive androstane receptor (CAR) signaling pathway (AID 1224838);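 further: HepG2 cells stably expressing hCAR with CYP2B6 luciferase reporter stimulated by CITCO; nearly all actives have a fitted effect of over 40% in size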; further: potency means the concentration at half of the fitted maximal effect
# Nuclear receptor subfamily 1 group I member 3 (Homo sapiens), sequence (Q14994 whole entry, looked up): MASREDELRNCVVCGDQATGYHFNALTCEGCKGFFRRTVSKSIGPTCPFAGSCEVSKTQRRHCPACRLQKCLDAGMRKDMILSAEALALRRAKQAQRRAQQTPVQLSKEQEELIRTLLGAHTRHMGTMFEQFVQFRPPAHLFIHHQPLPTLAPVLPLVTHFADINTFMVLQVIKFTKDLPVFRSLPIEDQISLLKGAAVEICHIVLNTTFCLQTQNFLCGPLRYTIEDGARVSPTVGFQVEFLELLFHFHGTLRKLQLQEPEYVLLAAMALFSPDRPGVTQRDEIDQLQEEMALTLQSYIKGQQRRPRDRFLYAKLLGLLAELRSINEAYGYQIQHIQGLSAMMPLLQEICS
# Procedure, shortened: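 Human hepatoma HepG2 cells expressing hCAR and a CYP2B6 promoter (2.2 kb) luciferase construct; compound titration (15 points) with 50 nM CITCO final, 24 h at 37 C/5% CO2; luminescence via ONE-Glo after 30 min at room temperature.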
# [4] = molecular target: Nuclear receptor subfamily 1 group I member 3 (Homo sapiens) (UniProt Q14994); test: qHTS assay to identify small molecule agonists of the constitutive androstane receptor (CAR) signaling pathway (AID 1224839); further: nearly all actives have a fitted effect of over 15% in size; further: potency means the concentration at half of the fitted maximal effect;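 on activation: HepG2 cells stably carrying human CAR and a CYP2B6 luciferase reporter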
# Procedure, shortened: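 HepG2-CYP2B6-hCAR cells, 2500/well, 4 h pre-incubation; compounds 15 conc.; PK11195 0.75 uM final; 24 h, 37 C/5% CO2; ONE-Glo luciferase read.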
# [5] = qHTS assay to identify small molecule antagonists of the estrogen related receptor signaling pathway with the pleiotropic PPARgamma coactivator (PGC) from Tox21 10K library - cell viability counter screen (AID 1224840; active means well fitted cell-killing curve with a large enough effect in the repeat runs, not every such curve was filed as active; further: nearly all actives have a fitted effect of over 40% in size; further: potency means the concentration at half of the fitted maximal effect)
# Procedure, shortened: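 Seeded PGC/ERR cells (2,000/well, 6 h, 37 C/5% CO2) get compound by pin tool; 17.5 h incubation at 37 C; CellTiter-Fluor added, 30 min, fluorescence measured.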
# [6] = molecular target: Thyrotropin receptor (Homo sapiens) (UniProt P16473); test: qHTS assay to identify small molecule agonists of the thyroid stimulating hormone receptor (TSHR) signaling pathway (AID 1224843; calls by dose curve; further: nearly all actives have a fitted effect of over 45% in size; further: potency means the concentration at half of the fitted maximal effect)
# Thyrotropin receptor (Homo sapiens), sequence (P16473 whole entry, looked up): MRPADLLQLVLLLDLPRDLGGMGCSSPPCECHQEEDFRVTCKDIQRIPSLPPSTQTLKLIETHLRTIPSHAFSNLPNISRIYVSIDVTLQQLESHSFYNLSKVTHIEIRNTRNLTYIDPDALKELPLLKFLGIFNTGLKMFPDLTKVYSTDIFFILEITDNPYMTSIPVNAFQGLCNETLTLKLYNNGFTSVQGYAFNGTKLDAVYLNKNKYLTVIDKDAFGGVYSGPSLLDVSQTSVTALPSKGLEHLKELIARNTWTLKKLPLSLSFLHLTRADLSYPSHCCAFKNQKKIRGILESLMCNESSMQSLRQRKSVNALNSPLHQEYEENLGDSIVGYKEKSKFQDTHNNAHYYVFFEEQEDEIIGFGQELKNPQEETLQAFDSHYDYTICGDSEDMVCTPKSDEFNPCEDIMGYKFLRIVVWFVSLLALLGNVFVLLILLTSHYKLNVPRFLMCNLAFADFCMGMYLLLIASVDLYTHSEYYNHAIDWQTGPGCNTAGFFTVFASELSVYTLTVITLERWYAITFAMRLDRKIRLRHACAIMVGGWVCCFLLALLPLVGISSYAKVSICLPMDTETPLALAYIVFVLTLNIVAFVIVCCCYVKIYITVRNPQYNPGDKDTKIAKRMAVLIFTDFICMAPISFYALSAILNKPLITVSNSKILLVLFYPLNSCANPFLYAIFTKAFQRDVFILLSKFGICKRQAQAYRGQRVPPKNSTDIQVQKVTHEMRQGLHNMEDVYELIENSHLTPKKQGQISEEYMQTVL
# Procedure, shortened: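 Using 15 concentrations per compound in triplicate, cAMP production was monitored in TSHR-HEK293 cells after 30 min compound incubation at RT; HTRF reagents followed, with fluorescence intensity recorded after 1 h.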
# [7] = qHTS assay to identify small molecule agonists of H2AX - cell viability counter screen (AID 1224847; calls by dose curve; further: nearly all actives have a fitted effect of over 30% in size; further: potency means the concentration at half of the fitted maximal effect)
# Procedure, shortened: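 Cells plated first: CHO-K1, 1000 per well in 10% FBS medium, incubated overnight at 37C. Then 15-point compound titration added (final DMSO 0.76%) for 3 hr. Finally CellTiter-Glo added and luminescence read.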
# [8] = qHTS RealTime-Glo MT Cell Viability Assay in HepG2 cells - 24 hour (AID 1224867); further: nearly all actives have a fitted effect of over 50% in size; further: potency means the concentration at half of the fitted maximal effect
# Procedure, shortened: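 qHTS, HepG2, 600 cells/well, RealTime-Glo (NanoLuc + prosubstrate) added with cells; 5 h preincubation; DMSO compound addition; 37 C; luminescence at 0/8/16/24/32/40 h.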
# [9] = qHTS RealTime-Glo MT Cell Viability Assay in HEK293 cells - 32 hour (AID 1224868); further: nearly all actives have a fitted effect of over 50% in size; further: potency means the concentration at half of the fitted maximal effect
# Procedure, shortened: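 Assay medium contained NanoLuc luciferase plus cell-permeant prosubstrate, added with HEK293 cells at 600 cells/well. After 5 h at 37 C/5% CO2 compounds were added; plates stayed at 37 C for 40 h with serial luminescence reads.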
# [10] = A CellTox Green Cytotoxicity Assay to monitor cytotoxicity in HEK293 cells - 0 hour (AID 1224869); further: nearly all actives have a fitted effect of over 50% in size
# Procedure, shortened: (§1)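 Tox21 screen in HEK293: membrane-impermeant cyanine dye fluoresces on binding dead-cell DNA; compound pinned 5 h post-seeding, plates held at 37 C, signal read repeatedly through 40 h.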
# [11] = qHTS RealTime-Glo MT Cell Viability Assay in HepG2 cells - 40 hour (AID 1224870); further: nearly all actives have a fitted effect of over 50% in size; further: potency means the concentration at half of the fitted maximal effect
# Procedure, shortened: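 HepG2 cells mixed with RealTime-Glo MT reagents (NanoLuc plus cell-permeant prosubstrate) were seeded at 600 cells/well, incubated 5 h at 37 C/5% CO2, then pinned with compounds in DMSO; nonlytic luminescence tracked viability during 40 h treatment.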
# [12] = A CellTox Green Cytotoxicity Assay to monitor cytotoxicity in HEK293 cells - 40 hour (AID 1224871); further: nearly all actives have a fitted effect of over 45% in size; further: potency means the concentration at half of the fitted maximal effect
# Procedure, shortened: as §1
# [13] = qHTS assay to identify small molecule antagonists of the estrogen related receptor signaling pathway with the pleiotropic PPARgamma coactivator (PGC) from Tox21 10K library (AID 1224841; call rule not given here; further: potency means the concentration at half of the fitted maximal effect)
# Procedure, shortened: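 Test chemicals dissolved in DMSO were applied to pre-incubated (6 h) PGC/ERR cells at 2,000 cells/well for an 18 h, 37 C treatment; reporter luminescence was then read using One-Glo.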
# [14] = qHTS assay to identify small molecule agonists of the estrogen related receptor signaling pathway with the pleiotropic PPARgamma coactivator (PGC) from Tox21 10K library (AID 1224842); further: nearly all actives have a fitted effect of over 15% in size
# Procedure, shortened: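 PGC/ERR reporter cells (NTP line) were seeded 2,000 per well, rested 6 h at 37 C/5% CO2, then pin-dosed with compounds in DMSO for 18 h at 37 C; luciferase read by One-Glo luminescence after 30 min at room temperature.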
# [15] = qHTS assay to identify small molecule antagonists of the estrogen related receptor (ERR) signaling pathway from Tox21 library (AID 1224848); further: nearly all actives have a fitted effect of over 50% in size; further: potency means the concentration at half of the fitted maximal effect
# Procedure, shortened: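 Tox21 10K compounds in DMSO tested for ERR pathway antagonism in NTP's ERR cell line; 18 h, 37 C exposure; ONE-Glo luminescence.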
# [16] = qHTS assay to identify small molecule agonists of the estrogen related receptor (ERR) signaling pathway from Tox21 library (AID 1224849; calls by dose curve; further: nearly all actives have a fitted effect of over 15% in size); details: ERR reporter cell line, ONE-Glo luciferase, 18 h; at 92.4 µM (top of the series) unless noted
# Procedure, shortened: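 Tox21 compounds tested for ERR agonism in an NTP reporter cell line: 18 h treatment at 37 C, then ONE-Glo luminescence.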
# [17] = qHTS assay to identify small molecule agonists of the hypoxia (HIF-1) signaling pathway - cell viability counter screen (AID 1224844; calls by dose curve; further: nearly all actives have a fitted effect of over 50% in size; further: potency means the concentration at half of the fitted maximal effect)
# Procedure, shortened: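 HRE-bla ME-180; 0.5% dFBS; cpd 17 h, 37C, 5% CO2; CellTiter-Glo lum., 30 min RT, post-FRET read, same wells.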
# [18] = qHTS assay to identify small molecule agonists of H2AX (AID 1224845; active means well fitted activation curve with a large enough effect in the signal ratio in the repeat runs, not every such curve was filed as active; the % refers to the signal ratio; further: potency means the concentration at half of the fitted maximal effect)
# Procedure, shortened: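 Wild-type CHO-K1 cells plated overnight, then exposed 3 hr at 37C to compounds at 15 concentrations (0.76% DMSO). Lysed, then HTRF anti-pH2AX(S139)-cryptate/anti-H2AX-d2 detection after 24 hr at room temperature; emissions 665 and 620 nm.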
# [19] = qHTS assay to identify small molecule antagonists of the constitutive androstane receptor (CAR) signaling pathway - cell viability counter screen (AID 1224837); further: nearly all actives have a fitted effect of over 45% in size; further: potency means the concentration at half of the fitted maximal effect
# Procedure, shortened: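 To flag cytotoxic false antagonists, HepG2 hCAR/CYP2B6-2.2kb cells were treated 23 hr with 15-concentration compound series and 50 nM CITCO at 37 C/5% CO2; CellTiter-Fluor fluorescence was the measured end point.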
# [20] = qHTS assay to identify small molecule agonists of the hypoxia (HIF-1) signaling pathway (AID 1224846; active means well fitted activation curve with a large enough effect in the signal ratio in the repeat runs, not every such curve was filed as active; the % refers to the signal ratio)
# Procedure, shortened: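 Reporter induction in HRE-bla ME-180 cells is taken as agonism: cells sit 5 hrs after plating, receive compounds or DMSO only, incubate 17 hrs at 37C under 5% CO2, and are loaded with CCF4-AM for beta-lactamase FRET measurement.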
Compound,Potency [1],Potency [2],Potency [3],Potency [4],Potency [5],Potency [6],Potency [7],Potency [8],Potency [9],Potency [10],Potency [11],Potency [12],Potency [13],Potency [14],Potency [15],"activity change, positive = activation [16]",Potency [17],Potency [18],Potency [19],outcome [20]
CNC(C)Cc1ccc2c(c1)OCO2 (stereo unspecified),inactive,inactive,inactive,inactive,inactive,inactive,inactive,inactive,inactive,inactive,inactive,inactive,–,–,–,–,–,–,–,–
CC[C@H]1C[C@@H]2C[C@H]3c4[nH]c5ccc(OC)cc5c4CCN(C2)[C@@H]13,inactive,inactive,inactive,inactive,–,–,inactive,–,–,inactive,–,inactive,53.5 µM (active),inactive,30.1 µM (active),-44.1%,–,–,–,–
CC(C)C1CCC(Cc2ccc(Cl)cc2)C1(O)Cn1cncn1 (stereo unspecified),inactive,–,–,inactive,–,48.1 µM (active),88.9 µM (active),43.2 µM (active),12.2 µM (active),inactive,–,24.3 µM (active),15.2 µM (active),inactive,27 µM (active),-68.5%,54.4 µM (active),–,–,–
CC(C)CC(C)Nc1ccc(Nc2ccccc2)cc1 (stereo unspecified),39.3 µM (active),–,–,–,67.4 µM (active),–,78.7 µM (active),–,21.5 µM (active),inactive,–,–,60.1 µM (active),inactive,47.7 µM (active),-75.8%,–,–,–,–
O=C(CCl)C(Cl)Cl,inactive,21.9 µM (active),13.8 µM (active),inactive,24.6 µM (active),–,inactive,–,17.5 µM (active),inactive,–,24.8 µM (active),61.7 µM (active),inactive,43.7 µM (active),-73%,–,40.5 µM (active),–,–
CC(C)N1C(=O)N(c2ccccc2)CSC1=NC(C)(C)C,inactive,–,inactive,24.3 µM (active),–,inactive,–,inactive,–,inactive,–,inactive,–,inactive,34.4 µM (active),-49.9%,–,inactive,inactive,–
N#CCCC(Br)(C#N)CBr (stereo unspecified),35.6 µM (active),–,68.6 µM (active),inactive,–,4.86 µM (active),127 µM (active),38.9 µM (active),–,inactive,38.9 µM (active),49 µM (active),–,inactive,–,-45.2%,19.5 µM (active),35.7 µM (active),61.1 µM (active),–
CC(C)(C)C(O)/C(=C\c1ccc(Cl)cc1Cl)n1cncn1 (stereo unspecified),inactive,74 µM (active),inactive,–,58.7 µM (active),–,122 µM (active),–,29.7 µM (active),inactive,–,–,29.4 µM (active),inactive,33 µM (active),-63.4%,inactive,inactive,–,inactive
COP(=O)(OC)SCn1c(=O)oc2cc(Cl)cnc21,inactive,30.6 µM (active),–,inactive,inactive,24.3 µM (active),–,inactive,–,inactive,inactive,–,–,inactive,–,-27.7%,49 µM (active),inactive,–,inactive
C[C@@H]1O[C@@H](O[C@H]2C[C@@H](O)[C@]3(CO)[C@H]4[C@H](O)C[C@]5(C)[C@@H](C6=CC(=O)OC6)CC[C@]5(O)[C@@H]4CC[C@]3(O)C2)[C@H](O)[C@H](O)[C@H]1O,inactive,231 nM (active) and 266 nM (active),146 nM (active) and 168 nM (active),inactive,–,–,inactive,–,–,inactive,–,inactive,–,–,–,–,–,inactive,–,–
Cc1cc(C)c(C2=C(OC(=O)CC(C)(C)C)C3(CCCC3)OC2=O)c(C)c1,–,inactive,inactive,inactive,inactive,–,–,inactive,inactive,inactive,inactive,inactive,inactive,inactive,inactive,-1.28%,inactive,inactive,inactive,–
CC[C@H](C)[C@H]1O[C@]2(C=C[C@@H]1C)C[C@@H]1C[C@@H](C/C=C(\C)[C@@H](O[C@H]3C[C@H](OC)[C@@H](O[C@H]4C[C@H](OC)[C@@H](O)[C@H](C)O4)[C@H](C)O3)[C@@H](C)/C=C/C=C3\CO[C@@H]4[C@H](O)C(C)=C[C@@H](C(=O)O1)[C@]34O)O2,–,32.2 µM (active),40.5 µM (active),inactive,28.7 µM (active),–,–,–,–,inactive,–,–,7.2 µM (active),inactive,7.2 µM (active),-67% [at 42.5 µM],28.9 µM (active),inactive,32.2 µM (active),–
Nc1c(Oc2ccccc2)cc(O)c2c1C(=O)c1ccccc1C2=O,–,inactive,inactive,6.68 µM (active),inactive,–,inactive,inactive,–,inactive,inactive,inactive,–,–,–,–,inactive,inactive,inactive,inactive
CN(C)C1CSSSC1,–,inactive,inactive,inactive,inactive,–,inactive,inactive,inactive,inactive,inactive,inactive,–,inactive,inactive,-13.3%,inactive,inactive,inactive,inactive
Oc1ccc(C2(c3ccc(O)cc3)CCCCC2)cc1,inactive,–,–,–,–,–,95.4 µM (active),inactive,52.1 µM (active),inactive,inactive,–,–,–,–,–,52.1 µM (active),inactive,–,–
COc1cccc2c1C(=O)c1c(O)c3c(c(O)c1C2=O)C[C@@](O)(C(=O)CO)CC3OC1CC(N2CCOC(OC)C2)C(O)C(C)O1 (stereo partly specified),–,0.119 µM (active),0.0298 µM (active),inactive,inactive,inactive,inactive,1.9 µM (active),0.0301 µM (active),inactive,–,inactive,0.266 µM (active),inactive,inactive,-10.4% [at 42.5 µM],–,–,0.106 µM (active),–
